JMJD2A Tudor inh = qHTS Assay for Inhibitors of JMJD2A-Tudor Domain; actives 4.4% (n = 390,000); AID 504339, 2011; Potency, µM (series often up to 114 µM), inactives show at the top dose activity change, negative = inhibition, actives largely listed as inhibitors; AlphaScreen JMJD2A-Tudor / H3K4me3 peptide binding; further: potency means the concentration at half of the fitted maximal effect; on the % scale 0 is the no-effect control and ±100 the full control effect; nearly all actives have a fitted effect of over 50% in size
HP1b binding inh = HTS for Inhibitors of HP1-beta Chromodomain Interactions with Methylated Histone Tails. AlphaScreen HP1-beta / biotin-H3K9me3 peptide binding. Potency, µM (highest dose often 114 µM), inactives show at the top dose activity change, negative = inhibition, hits mostly inhibitors. actives 0.56% (n = 390,000). AID 540317, 2011; further: potency means the concentration at half of the fitted maximal effect; nearly all actives have a fitted effect of over 70% in size
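Compound inhibition of the preformed complex between 50 nM HP1-beta and 50 nM biotinylated H3K9me3 peptide was read by AlphaScreen. Buffer was PBS pH 7.4 with 0.01% Tween-20. Incubations ran 30 min at room temperature, with 10 ug/mL donor/acceptor beads.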
PI5P4K alpha inh = qHTS for Inhibitors of phosphatidylinositol 5-phosphate 4-kinase (PI5P4K) | actives 1.2% (n = 330,000) | max response, % | PI5P4Kalpha enzyme, ADP-Glo luminescence, 60 min; active compounds read low; active means max response of -50% or lower; inconclusive means between -30% and -50%; inactive means -30% or higher; further: value at the top dose of about 77 µM; on the % scale 0 is the no-effect control and ±100 the full control effect
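qHTS, 1536-well: enzyme/substrate mix, compound by pin tool, 5 microM ATP final; RT 60 min; ADP-Glo reagents 1 (45 min) then 2 (30 min); luminescence.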
BAZ2B block = qHTS Assay for Inhibitors of BAZ2B; Bromodomain adjacent to zinc finger domain protein 2B (Homo sapiens), Q9UIF8; AlphaScreen BAZ2B-H3K14Ac peptide displacement; Potency, µM (highest dose often 114 µM), without a hit: at the top dose activity change, negative = inhibition, actives largely listed as inhibitors; actives 4.4% (n = 360,000); AID 504333, 2011; further: potency means the concentration at half of the fitted maximal effect; on the % scale 0 is the no-effect control and ±100 the full control effect; nearly all actives have a fitted effect of over 60% in size
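Complex of BAZ2B and biotin-H3K14Ac (50 nM apiece) forms over 30 min at RT, then faces library compounds up to 110 uM for another 30 min; AlphaScreen beads added, 20 min dark incubation, luminescence read.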
PLK1 PBD block = qHTS for Inhibitors of PLK1-PDB (polo-like kinase 1 - polo-box domain): Primary Screen; Serine/threonine-protein kinase PLK1 (Homo sapiens), P53350; Plk1 PBD binding of FITC phosphopeptide, fluorescence polarization; Potency, µM, inactives show max response, negative = inhibition, hits mostly inhibitors; actives 2.8% (n = 360,000); AID 720504, 2013; further: potency means the concentration at half of the fitted maximal effect; series mostly up to about 57 µM; on the % scale 0 is the no-effect control and ±100 the full control effect; nearly all actives have a fitted effect of over 65% in size
KAT2A inh = qHTS Assay for Inhibitors of GCN5L2; Histone acetyltransferase KAT2A (Homo sapiens), Q92830; GCN5L2 HAT assay, ThioGlo1 CoA-SH fluorescence; Potency, µM (series often up to 58.9 µM), inactives show at the top dose activity change, negative = inhibition, actives largely listed as inhibitors; actives 0.21% (n = 390,000); AID 504327, 2011; further: potency means the concentration at half of the fitted maximal effect; on the % scale 0 is the no-effect control and ±100 the full control effect
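Compounds, pin-transferred from DMSO stocks, meet 20nM GCN5L2 for 15 min before the reaction begins with H3(1-25) peptide (75uM) and acetyl-CoA (70uM). Thiol-reactive ThioGlo1 reports CoA release over 20 min at room temperature.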
An asterisk follows results filed as active; u = inconclusive; x = no result given; [ ] = remark or other dose. Most compounds without a hit are left out; they make up all but 7% or so of the library. Unless noted, the call rests on the fitted dose curve; in most records, active means well fitted curve in the direction sought with a large enough effect; inconclusive means small, poorly fitted or top-dose-only effect, or another doubt; inactive means no such curve, though single readings can be large; an effect the other way counts as inactive or inconclusive.

SMILES	JMJD2A Tudor inh	HP1b binding inh	PI5P4K alpha inh	BAZ2B block	PLK1 PBD block	KAT2A inh
CC(C)c1ccc(NC(=O)CCNS(=O)(=O)c2ccc3[nH]c(=O)oc3c2)cc1	-1%	29%	-6	-6%	-16%	-4%
Cc1oc2cc(O)ccc2c(=O)c1-c1nncn1-c1ccccc1	-19%	23%	u	-22%	30µM*	-2%
CCOC(=O)N1CCC(NC(=O)c2oc3c(C)c(C)ccc3c2C)CC1	-19%	43%	11	x	-3%	x
COc1ccccc1-n1ccnc1SCC(=O)NCC1CCCO1 (centres undefined)	8%	24%	-2	-3%[57.1 µM]	2%	-5%
NNC(=O)c1nnsc1-c1csnn1	79µM*	22%	-10	x	-7%	x
Cc1ccc(S(=O)(=O)N2CC(O)C[C@H]2C(=O)OCC(=O)Nc2ccc(N3CCCCC3)cc2)cc1C (some centres undefined)	45µM*	u	2	40µM*	-9%	-4%
S=c1[nH]nc(Cc2ccc(Cl)cc2)n1-c1ccc2c(c1)OCCO2	u	8%	-7	u	-4%	-29%
Cc1ccc(CNC(=O)CSc2nc3[nH]ncc3c(=O)[nH]2)cc1	u	17%	5	12%	27µM*	1%
COc1cccc(-c2sc3ccccc3c2-c2ccc(OCCN3CCCCC3)cc2)c1	u	-11%	5	x	0%	-1%
O=C(O)c1ccc2c(c1)C(=O)/C(=C\c1ccco1)C2=O	25µM*	u	-61*	35µM*	8.4µM*	-19%
COc1ccc(NC(=O)NNC(=O)CCc2ccc(O)c(O)c2)cc1OC	28µM*	u	-3	-17%	-6%	u
O=C(CSc1nc2ccccc2c(=O)n1CCC(=O)N1CCN(c2ccccc2)CC1)NCC1CCCO1 (centres undefined)	56µM*	-3%	-12	-24%	u	-4%
Cc1occc1-c1nnc(SCC(=O)Nc2c(F)cccc2F)n1C	-12%	35%	2	2%	1%	0%
O=C(CSc1nnc(C2CC2)n1CC1CCCO1)Nc1cccc(Cl)c1 (centres undefined)	6%	26%	2	-1%	-5%	-7%
Cc1onc(-c2c(Cl)cccc2Cl)c1C(=O)N1CCOCC1	-8%	21%	2	79µM*	-16%	-8%
CCOc1ccccc1N=C1SCC(C)N1C(=O)C1CCN(c2ncnc3sc(C)c(C)c23)CC1 (centres undefined)	-7%	29%	0	x	0%	x
CCOc1cc(CN2CCCCCC2)ccc1OC	2.2µM*	-14%	5	u	-9%	u
CCc1ccc([C@@H]2CC=C(C(=O)O)[C@H](c3ccc(Br)cc3)N2S(=O)(=O)c2ccc(C)cc2)cc1	-25%	22%	10	x	27µM*	u
O=C(NCCCn1ccnc1)/C(=C/c1ccc(Cl)cc1)NC(=O)c1ccccc1	-31%	16%	1	50µM*	2%	1%
Cc1ccc(Nc2nc(N)c([N+](=O)[O-])c(NCc3ccccc3)n2)cc1	-14%	3%	4	-12%	-14%	-2%
O=C(COc1ccccc1[N+](=O)[O-])N1CCC(Cc2ccccc2)CC1	-5%[11.4 µM]	-21%	-5	x	u	-9%
COc1cccc(OCCNc2cc(N3CCOCC3)ccc2[N+](=O)[O-])c1	-33%	-13%	15	u	-2%	-9%
CC(C)CN(C(=O)CSc1nnc(C2CC2)n1-c1ccccc1)C1CCS(=O)(=O)C1 (centres undefined)	-7%	36%	-1	3%	-8%	2%
C/C(=C\C(=O)c1ccccc1)Nc1ccc(Cl)c(Br)c1	-9%[11.4 µM]	-23%	10	x	27µM*	x
CN(C)C(=O)c1ccc(N=Nc2c(O)c3ccccc3[nH]c2=O)cc1	-16%	-13%	-76*	x	-11%	x
SMILES	JMJD2A Tudor inh	HP1b binding inh	PI5P4K alpha inh	BAZ2B block	PLK1 PBD block	KAT2A inh
Clc1nc(-c2cccnc2)nc2scc(-c3ccccc3)c12	19%	77%	1	15%	2%	-8%
COc1ccc(-c2nnc(SCC(=O)Oc3c(C)cccc3C)o2)cc1OC	-9%	78%	x	-26%	x	-10%
Cc1cc(C(=O)Nc2ccc(N3CCCC3)c(Cl)c2)ccc1[N+](=O)[O-]	25µM*	u	9	28µM*	-5%	-5%
CCOC(=O)c1c(C)[nH]c(NC(=O)NNC(=O)c2ccccc2Cl)c1C	-16%	33%	0	4%	-9%	-2%
Cc1ccc(NC(=O)CCS(=O)(=O)c2ccc3nc(C)sc3c2)cc1	-27%	26%	-1	-3%	27µM*	-1%
Cc1cc2c(cc1NS(=O)(=O)c1cccc(C#N)c1)n(C)c(=O)c(=O)n2C	-8%	62%	x	-16%	x	-3%
CSc1nc(N(C)CCO)c2sc3nc(-c4ccco4)c4c(c3c2n1)CCC4	25µM*	-60%	x	50µM*	24µM*	u
O=C(Cc1ccc(F)cc1)Nc1cc(S(=O)(=O)N2CCOCC2)ccc1N1CCCCC1	x	x	-4	x	1%	x
CCCC(=O)NNc1cc(=O)c2c(=O)n(C)c(=O)n(C)c2[nH]1	u	0%	1	-10%	-2%	-4%
Cc1ccc(CNCc2ccco2)cc1	28µM*	-5%	-6	56µM*	-1%	-15%
Cc1ccc2c(Cl)cc(Cl)c(OCC(=O)NC(=O)NCc3ccco3)c2n1	u	12%	x	x	-4%	-2%
Cc1ccc(CN2CCN(Cc3ccccn3)CC2CCO)cc1 (centres undefined)	-12%	32%	9	56µM*	-4%	6%
Cc1nnc(NC(=O)CSc2nccn2-c2ccc(F)cc2)s1	-12%	15%	0	x	-5%	-2%
COc1cc(/C=C2\CC(C(C)(C)C)C/C(=C\c3cc(OC)c(OC)c(OC)c3)C2=O)cc(OC)c1OC (centres undefined)	u	u	22	u	8%	-1%
Cc1ccccc1CCNC(=O)C1CCC(=O)N(CCc2cccc(F)c2)C1 (centres undefined)	u	20%	-4	8%	30µM*	-18%
COc1cc(CNCc2c[nH]c3ccccc23)cc(OC)c1	3.5µM*	u	1	56µM*	7%	-3%
N=C1/C(=C\c2ccc(-c3ccc(C(=O)O)cc3)o2)C(=O)N=C2SC=C(c3ccccc3)N12	14µM*	16µM*	-70*	4.5µM*	u	-2%
Cc1ccc2nc(-c3ccc(NC(=O)COC(=O)c4ccc(=O)[nH]c4)cc3)sc2c1	45µM*	-17%	-17	-1%	0%	-6%
